In PubChem BioAssay (EPA / NIEHS):
Active and inactive are the calls of the source. How the source made its calls: active means hit-call score of the fitted dose curve at least 0.9, where 1 is the maximum; inactive means score below 0.9.

These molecules were tested on Plasminogen activator inhibitor-1 (PAI1), SERPINE1 (gene 5054) (assay: BSK_MyoF_PAI1: BioMAP Diversity Plus: MyoF Assay for Plasminogen activator inhibitor-1 (PAI1) Biomarker Activity (AID 2284256)). Conditions: primary human lung fibroblasts.
Method: BSK_MyoF is a cell-based, multiplexed-readout assay that uses lung fibroblasts, […], with measurements taken at 24 hours after chemical dosing in a microplate: 96-well plate.BSK_MyoF_PAI1 is an assay component measured in the BSK_MyoF assay. It measures PAI-1 antibody related to regulation of gene expression using ELISA technology.Data from the assay component BSK_MyoF_PAI1 was analyzed at the endpoint, BSK_MyoF_PAI1, in the positive analysis fitting direction relative to DMSO as the negative control and baseline of activity. Using a type of binding reporter, gain or loss-of-signal activity can be used to understand protein changes. To generalize the intended target to other relatable targets, this assay endpoint is annotated to the 'cytokine' intended target family, where the subfamily is 'plasmogen activator inhibitor'.
The levels of cell surface (or secreted, indicated by the prefix "s") biomarker endpoints were measured by ELISA. Overt cytotoxicity to cells in confluent adherent cultures (all systems other than the BT system) was assessed by measuring total protein levels using sulforhodamine B (SRB) staining in parallel cultures at the time of biomarker measurements, indicated as SRB endpoints. For proliferation assays for adherent cell types, individual cell types are cultured at sub-confluence and relative cell numbers quantified by SRB staining at time points optimized for each system (48 h: 3C and CASM3C systems; 72 h: BT and HDF3CGF systems; 96 h: SAg system). SRB was performed by staining cells with 0.1% SRB after fixation with 10% TCA and reading wells at 560 nm.Viability and proliferation of PBMC (T cells) was quantified by Alamar Blue reduction for the SAg and BT systems. For PBMC viability (referred to as PBMC Cytotoxicity within the assay endpoint names), cells were plated (75,000/well in a 96-well plate) and then chemical samples added for 1 h before addition of activators, SEB and TSST-1 (20 ng/mL final concentration each). Cells were incubated for 90 h. Then, Alamar Blue (20 uL/well) (Invitrogen, Cat DAL1100) was added for 6 h, and the plates were read with a fluorescence microplate reader at 546/580 nm (excitation/emission). For PBMC proliferation, cells were plated and activated as above but incubated for only 16 h prior to addition of Alamar Blue. Plates were read after 6 h.

Row | SMILES | outcome | AC50
1 | CC(C)CC(=O)CC(C)CC(C)C (stereo not given) | inactive | 
2 | Sc1nc2ccccc2s1 | inactive | 
3 | OC(C(F)(F)F)(C(F)(F)F)C(O)(C(F)(F)F)C(F)(F)F |  | 53.5 µM (active)
4 | Oc1cccc2ccccc12 | inactive | 
5 | Cc1cc(-n2nc3ccc(Cl)cc3n2)c(O)c(C(C)(C)C)c1 | inactive | 
6 | CCCCCCCCCC/C=C/C1CC(=O)OC1=O (stereo not given) | inactive | 
7 | Cc1cccnc1 | inactive | 
8 | CCCCCCCCCCCCCCCCCC[N+](C)(C)C |  | 3.36 µM (active)
9 | CC[N+](CC)(CC(=O)Nc1c(C)cccc1C)Cc1ccccc1 | inactive | 
10 | CCCCCCC(O)CCCCCCCCCCC(=O)OC (stereo not given) | inactive | 
11 | CN(C)c1ccc(C(c2ccccc2)c2ccc(N(C)C)cc2)cc1 | inactive | 
12 | CN(C)CCC(c1ccc(Cl)cc1)c1ccccn1 (stereo not given) | inactive | 
13 | CCCCCCCCCCC1CO1 (stereo not given) |  | 29 µM (active)
14 | COC(=O)/C=C\C(=O)OC | inactive | 
15 | O=C(C(=O)c1ccccc1)c1ccccc1 | inactive | 
